Results published in PubChem BioAssay (NCI).
The panel holds about 79,000 compounds, 15% with a hit somewhere; the sample as a whole holds those more often. Cut-off read from the data, not from the text of the source: active = growth inhibition above about 70%; inactive = the rest.

Assays:
[1] = NCI Yeast Anticancer Drug Screen. Data for the rad50 strain (AID 155);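 note: 0% = growth of vehicle-only cultures of the same strain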; conditions: S. cerevisiae rad50 strain growth inhibition; at 50.0 µM; stronger effect = higher value
Method in brief: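 Yeast carrying a defined DNA repair defect were exposed to test compounds, and growth was compared with vehicle-treated controls to give percent inhibition.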

[2] = NCI Yeast Anticancer Drug Screen. Data for the mec2-1 strain (AID 157); conditions: S. cerevisiae mec2-1 strain, at 50.0 µM, stronger effect = higher value
Method in brief: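 Yeast mec2-1 mutant treated with compound. Readout: growth inhibition vs vehicle controls.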

[3] = NCI Yeast Anticancer Drug Screen. Data for the sgs1 mgt1 strain (AID 161);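 note: 0% = growth of cultures given vehicle only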; conditions: S. cerevisiae sgs1 mgt1 strain, at 50.0 µM, stronger effect = higher value
Method in brief: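 Mutant yeast exposed to compound; growth scored against vehicle-only wells.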

[4] = NCI Yeast Anticancer Drug Screen. Data for the cln2 rad14 strain (AID 165);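 note: 0% = growth equal to vehicle treated cultures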; conditions: S. cerevisiae cln2 rad14 strain, at 50.0 µM, stronger effect = higher value
Method in brief: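 cln2 rad14 yeast strain; compound exposure; growth inhibition read vs vehicle controls.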

[5] = NCI Yeast Anticancer Drug Screen. Data for the bub3 strain (AID 167); conditions: S. cerevisiae bub3 mutant strain, at 50.0 µM, stronger effect = higher value
Method in brief: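 Compounds were applied to a genetically altered yeast strain carrying a cell-cycle control defect. Growth inhibition was scored against vehicle-treated controls.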

[6] = NCI Yeast Anticancer Drug Screen. Data for the mlh1 rad18 strain (AID 175); conditions: S. cerevisiae mlh1 rad18 strain growth inhibition; at 50.0 µM; stronger effect = higher value
Method in brief: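 Yeast w/ defined DNA-repair lesions; compound exposure; growth vs vehicle controls → % inhibition.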

Measured: growth inhibition

CN(C=O)c1ccc2c(c1)C(=O)c1ccccc1-2
inactive: [1] 11.7% | [2] 2.1% | [3] 0.1% | [4] 4.2% | [5] -0.3% | [6] 9.55%

c1ccc(CN2CCCNCC2)cc1
inactive: [1] 9.55% | [2] -1.4% | [3] -0.25% | [4] -11.8% | [5] 4.7% | [6] -0.05%

COc1ccc(C[C@H](N)C(=O)NC2C(CO)OC(n3cnc4c(N(C)C)ncnc43)C2O)cc1 (stereo partly drawn)
inactive: [1] -1.7% | [2] -35.1% | [3] -18.4% | [4] -0.8% | [5] -26.9% | [6] -17.3%

CC(=O)OC1=C(OC(C)=O)N(S(=O)(=O)c2ccc(C)cc2)CCc2ccccc21
inactive: [1] 31.4% | [2] 20.4% | [3] 36.6% | [4] 26.5% | [5] 6.5% | [6] 36%

c1ccc(-c2nc(-c3ccccc3)n3nc4c(c3c2-c2ccccc2)CCCCCC4)cc1
inactive: [1] -6.65% | [2] 5.65% | [3] -19.6% | [4] -8.55% | [5] -0.35% | [6] 0.2%

CC(C)Oc1c(N(C)CCO)c2cc(Cl)ccc2oc1=O
inactive: [1] -6.1% | [2] 12.4% | [3] 3.45% | [4] 19.6% | [5] 5.75% | [6] 3.05%

CNc1nc(C)nc(NC)n1
inactive: [1] -29.9% | [2] -5.1% | [3] -30.4% | [4] -36.2% | [5] 18.4% | [6] -22.9%

COC(=O)CC1C2C=CN(C(=O)OC)N(C(=O)OC)C21 (stereo not drawn)
inactive: [1] -3.3% | [2] 4.25% | [3] 6.35% | [4] 10.8% | [5] 5.7% | [6] 3.9%

CCN(CC)CCOC(=O)Cc1ccccc1
inactive: [1] -8.9% | [2] -12.7% | [3] 19.9% | [4] 7.65% | [5] 6.5% | [6] 0.9%

Nc1ccccc1C(=O)CC1OC(=O)c2ccccc21 (stereo not drawn)
inactive: [1] 19.6% | [2] 12.1% | [3] 7.35% | [4] 4% | [5] 7.8% | [6] -13.7%

CCCCC1(CCBr)C(=O)NC(=Nc2ccccc2)NC1=O (stereo not drawn)
inactive: [1] 1.85% | [2] -5.35% | [3] 10.3% | [4] -41.8% | [5] 2.95% | [6] -13.9%

O=C(CCN1C(=O)c2ccccc2C1=O)c1cnc(N2C(=O)c3ccccc3C2=O)[nH]1
inactive: [1] 15.6% | [2] -4.45% | [3] 11.4% | [4] -22.4% | [5] 18.9% | [6] 2.5%

Cc1cc(N(CCC#N)CCC#N)ccc1/C=C\C(=O)Nc1ccccc1
inactive: [1] 19.3% | [2] 16.3% | [3] -10.8% | [4] 10.2% | [5] 36.7% | [6] 4.55%

O=CN(C1CCCCC1)C1CCCCC1
inactive: [1] 14.6% | [2] 15.6% | [3] 11% | [4] 8.8% | [5] 1.5% | [6] 0%

Cn1c(=O)c2c(nc(Cc3ccccc3)n2CC(=O)O)n(C)c1=O
inactive: [1] 0.3% | [2] -18.1% | [3] -30.8% | [4] -6.95% | [5] -32.1% | [6] -18.9%

O=C(NCCNCCO)N/N=C/c1ccc([N+](=O)[O-])cc1
inactive: [1] -8.75% | [2] -7.35% | [3] -1.4% | [4] 36.6% | [5] 0.3% | [6] -3.65%

CSc1nc(N(C)C)c2[nH]ncc2n1
inactive: [1] 5.25% | [2] -0.5% | [3] -3.6% | [4] -10.6% | [5] 19.7% | [6] 3.25%

CCC1(CN(C)C)CC/C(=C\c2ccc(OC)c(OC)c2)C1=O (stereo not drawn)
inactive: [1] 13.2% | [2] 0% | [3] -1.25% | [4] 15.9% | [5] 7.8% | [6] 25.2%

C/C(=N\NC(=S)N1CCCCCC1)c1nccs1
inactive: [1] 3.95% | [2] 0.25% | [3] -1.5% | [4] -18% | [5] -6.9% | [6] 2.15%

O=C1c2ccccc2C(=O)N1Cc1ccccc1
inactive: [1] 3.55% | [2] -16.9% | [3] 6.6% | [4] 27.4% | [5] 0.45% | [6] 6.7%

CCCCCCCCCCCCCCCCOc1ccc(Sc2ccc([N+](=O)[O-])cc2)cc1
inactive: [1] 44.5% | [2] 4.2% | [3] 35.6% | [4] -3.9% | [5] 13.6% | [6] 31.6%

S=c1[nH]c(=S)c2nnn(-c3ccccc3)c2[nH]1
inactive: [1] -47% | [2] -38% | [3] -31.5% | [4] -25.9% | [5] -47.9% | [6] -34%

CN1CC(O)c2cc(N=NC(N)=O)c(O)cc21 (stereo not drawn)
inactive: [1] -16.6% | [2] -9.5% | [3] -4.85% | [4] 5.85% | [5] -7.25% | [6] -2.45%

CCC(C(C)=O)C(C)C (stereo not drawn)
inactive: [1] 5.2% | [2] 6.55% | [3] 8.6% | [4] 7.2% | [5] -2% | [6] 13.3%

CCOC(=O)C(=O)Cc1cnccn1
inactive: [1] -25.2% | [2] -12.7% | [3] -11.8% | [4] -0.9% | [5] -17.8% | [6] -2.65%

CSc1c(C)n([O-])c2ccccc2[n+]1=O
inactive: [1] 23.1% | [2] 26.1% | [3] 8.85% | [4] -20.5% | [5] 26.1% | [6] 5.4%

CC(=O)O[C@@H]1[C@H]2[C@@H](OC(=O)c3ccccc3)[C@@H](C)C[C@]2(O)[C@H](OC(C)=O)[C@@]2(C)[C@@H]3C[C@@](C)(OC(C)=O)C[C@@H](OC(C)=O)[C@@]3(OC(C)=O)C[C@@]12C
inactive: [1] -7.55% | [2] -7.05% | [3] -3.8% | [4] -32.8% | [5] -6.35% | [6] -50.5%

CC1=Nc2ccccc2NC(C)(C)C1
inactive: [1] 30.1% | [2] 23.4% | [3] 29.5% | [4] 13.9% | [5] 15.2% | [6] 20.4%

Clc1ccc(-c2cc3ccccc3[nH]2)cc1
inactive: [1] 23.9% | [2] -3.3% | [3] -1.25% | [4] -32.4% | [5] 2.4% | [6] -5.05%

COc1cc(C(=O)CBr)c(OC)cc1C
inactive: [1] 10.9% | [2] -10.7% | [3] 38% | [4] 17% | [5] 2.15% | [6] 46.8%

Cc1cc2ncn(C3CCCO3)c2cc1C (stereo not drawn)
inactive: [1] 6.35% | [2] -6.1% | [3] -14.3% | [4] 3.45% | [5] 3.7% | [6] -23.1%

CCOC(=O)C(CC[C@@H]1N[C@H](C(N)=O)Cc2c1[nH]c1ccccc21)C(=O)OCC
inactive: [1] 8.5% | [2] -9.85% | [3] 5.3% | [4] 7.55% | [5] 7.9% | [6] -13.7%

Cn1ccccc1=O
inactive: [1] 36.8% | [2] -26.7% | [3] -8.55% | [4] -56.5% | [5] 3.4% | [6] 27.2%

C=C(C)S(=O)(=O)c1ccc(C)cc1
inactive: [1] 11.3% | [2] -16.4% | [3] -5.7% | [4] -15.3% | [5] 12% | [6] 11.8%

CCN(CC)c1nc2ccccc2o1
inactive: [1] -16.9% | [2] 16% | [3] 3.7% | [4] -36.8% | [5] -19.9% | [6] -9.2%

O=C1c2ccccc2-c2cc(F)ccc21
inactive: [1] 18.3% | [2] -10.4% | [3] -7.4% | [4] -6.25% | [5] 17.6% | [6] -0.1%

O=c1cc(-c2ccccc2)c2ccccc2[nH]1
inactive: [1] 2.15% | [2] -6.8% | [3] -12.5% | [4] 15.9% | [5] -27.1% | [6] -1%

OCC1OC(n2c(SCc3ccccc3)nc3ccccc32)C(O)C1O (stereo not drawn)
inactive: [1] -3.5% | [2] 1.45% | [3] -9.1% | [4] -11.9% | [5] 6.4% | [6] 0.1%
